14 molecules from PubChem BioAssay (EPA / NIEHS) can be followed below.

Experiment [1] is described as follows: TOX21_p53_BLA_p3_viability: Viability Assessment in the Tox21 HCT-116 p53 Agonism Beta-lactamase Assay, Phase 3 (AID 2283593).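 Note: cells exposed to compound for 16 h before reading.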 In short, it runs like this:
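HCT116 cells, 4000/well, dosed 5 h after plating by pin transfer (217-fold dilution from DMSO stock) and incubated 16 h at 37C, 5% CO2. Viability read as ATP luminescence with CellTiter-Glo after 30 min at room temperature.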

In experiment [2] the target is Cellular tumor antigen p53 (Homo sapiens) (UniProt P04637). As to the kind of experiment: TOX21_p53_BLA_p3_ratio: Tox21 HCT-116 p53 Agonism Beta-lactamase Assay, Ratio, Phase 3 (AID 2283596). In a few lines: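 HCT116 p53-bla cells (4000/well) given compound in DMSO (217-fold dilution) after 5 h, incubated 16 h at 37C. CCF4-AM substrate 2 h at room temperature; 460/530 nm emission ratio, gain fitted against DMSO.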
Cellular tumor antigen p53 (Homo sapiens), sequence (P04637 whole entry, looked up): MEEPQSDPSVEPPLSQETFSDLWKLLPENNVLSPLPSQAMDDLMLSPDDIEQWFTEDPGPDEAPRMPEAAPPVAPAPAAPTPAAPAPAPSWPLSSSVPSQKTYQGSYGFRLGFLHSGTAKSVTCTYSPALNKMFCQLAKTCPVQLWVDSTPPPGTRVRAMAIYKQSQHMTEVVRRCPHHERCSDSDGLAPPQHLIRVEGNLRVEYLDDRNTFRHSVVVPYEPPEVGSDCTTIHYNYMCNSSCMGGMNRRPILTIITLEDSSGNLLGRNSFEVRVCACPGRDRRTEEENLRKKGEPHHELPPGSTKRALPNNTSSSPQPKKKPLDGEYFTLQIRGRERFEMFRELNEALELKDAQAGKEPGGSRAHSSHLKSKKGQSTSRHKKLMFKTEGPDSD

Experiment [3] is described as follows: TOX21_p53_BLA_p4_viability: Viability Assessment in the Tox21 HCT-116 p53 Agonism Beta-lactamase Assay, Phase 4 (AID 2283597).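 Note: hits lower the luminescence signal meaning cytotoxicity.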 In short, it runs like this:
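HCT-116 p53-bla cells, 4000/well, dosed after 5 h attachment and incubated 16 h at 37 °C, 5% CO2. Viability from CellTiter-Glo ATP luminescence after 30 min at room temperature, taken after the beta-lactamase read; loss of signal indicates cytotoxicity.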

Experiment [4] deals with Cellular tumor antigen p53 (Homo sapiens) (UniProt P04637). As to the kind of experiment: TOX21_p53_BLA_p5_ratio: Tox21 HCT-116 p53 Agonism Beta-lactamase Assay, Ratio, Phase 5 (AID 2283599). In a few lines:
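HCT-116 p53-bla cells (4000/well) plated 5 h, dosed with compound (217-fold DMSO dilution) for 16 h at 37 C; CCF4-AM substrate 2 h at room temperature. Activity is the 460/530 nm emission ratio (405 nm excitation), fitted in gain-of-signal direction versus DMSO.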

Experiment [5] can be described thus: TOX21_p53_BLA_p5_viability: Viability Assessment in the Tox21 HCT-116 p53 Agonism Beta-lactamase Assay, Phase 5 (AID 2283600). In short, it runs like this:
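HCT-116 p53 beta-lactamase reporter cells, 4000/well, were exposed to compound (pin transfer, 217-fold dilution) for 16 hours at 37C. Cellular ATP was read by CellTiter-Glo luminescence after 30 min at room temperature.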

Experiment [6] addresses Cellular tumor antigen p53 (Homo sapiens) (UniProt P04637). As to the kind of experiment: TOX21_p53_BLA_p4_ratio: Tox21 HCT-116 p53 Agonism Beta-lactamase Assay, Ratio, Phase 4 (AID 2283601). In a few lines: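 HCT-116 p53 beta-lactamase reporter cells (4000/well) preincubated 5 h, then compound (217-fold dilution of DMSO stock) for 16 h at 37C. CCF4-AM substrate added 2 h at room temperature; 460/530 nm emission ratio fitted upward versus DMSO.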

A short description of experiment [7]: Tanguay_ZF_120hpf_MORT_legacy: (Legacy) Oregon State University Tanguay Lab 120 Hour Post-fertilization zebrafish Assay for Mortality (AID 2283633).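 For AC50: fitted as increase in binary mortality versus DMSO negative control.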 In short, it runs like this:
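Dechorionated Tropical 5D wild-type zebrafish embryos, one per well from 6 hpf, static exposure in 0.64% DMSO at 28C until 120 hpf. Mortality scored as binary by brightfield microscopy at 24 and 120 hpf.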

Experiment [8] can be described thus: Tanguay_ZF_120hpf_YSE_legacy: (Legacy) Oregon State University Tanguay Lab 120 Hour Post-fertilization zebrafish Assay for Yolk Sac Edema (AID 2283634).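 For AC50: actives raise the incidence of yolk sac edema above the DMSO baseline.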 In a few lines:
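Dechorionated Tropical 5D wild-type zebrafish embryos were exposed statically, one per well, from 6 to 120 hpf at 28C in 0.64% DMSO. Yolk sac edema was scored present/absent by brightfield at 120 hpf, and dead embryos were excluded.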

Experiment [9] in a line: Tanguay_ZF_120hpf_AXIS_legacy: (Legacy) Oregon State University Tanguay Lab 120 Hour Post-fertilization zebrafish Assay for Body Axis Malformation (AID 2283635).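 For AC50: potency for an increased fraction of larvae scored with body axis malformation.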 In a few lines:
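Dechorionated wild-type Tropical 5D zebrafish embryos, one per well, statically exposed from 6 hpf to 120 hpf at 28C in 0.64% DMSO final. Body axis malformation scored present/absent by brightfield microscopy at 120 hpf; dead embryos excluded.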

A short description of experiment [10]: Tanguay_ZF_120hpf_EYE_legacy: (Legacy) Oregon State University Tanguay Lab 120 Hour Post-fertilization zebrafish Assay for Eye Malformation (AID 2283636).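 Note: binary presence or absence of eye malformation scored by brightfield in 120 hpf larvae.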 In short, it runs like this:
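Dechorionated Tropical 5D zebrafish embryos, one per well from 6 hpf, static exposure to 120 hpf at 28C, 0.64% DMSO. Eye malformation scored present/absent by brightfield; dead embryos not scored.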

Broadly, the AC50 is the midpoint of the concentration-response curve, whichever way the signal moves.

“And” between values parts separate entries of the source, which are not always exact repeats. Equal entries are not always repeated. Inconclusive results are not listed. More than one record can exist for a structure, and the calls need not agree. The source made the active and inactive calls. Rule for the calls: active = hit-call score of the fitted dose curve at least 0.9, where 1 is the maximum; inconclusive = response in the unintended direction; inactive = score below 0.9.

Take `O=C(O)Cc1cc(I)c(Oc2cc(I)c(O)c(I)c2)c(I)c1`: the half-maximal activity concentration (AC50) in [1] was 46.1 µM (active); in experiment [2], 28.2 µM (active); in experiment [3], 30.9 µM (active); in [4], 30.6 µM (active); in experiment [5] it was 49.3 µM (active); in experiment [6], 33.1 µM (active). The AC50 in experiment [7] was 8.91 µM (active); in experiment [9], 0.0204 µM (active); in experiment [10] it was 0.0114 µM (active). Moreover, in experiment [8], the molecule was called inactive.
In the case of `c1ccc2cc3c(ccc4ccccc43)cc2c1`, the call in experiment [1], in [2], in [3], in experiment [4], in experiment [5] and in experiment [6] was inactive. Besides, in [7], the molecule was classed as inactive. Also, the AC50 in experiment [8] was 41.6 µM (active); in experiment [9] it was 12.5 µM (active); in experiment [10], 45.6 µM (active).
For the molecule `Nc1cccc2c(N)cccc12`, the call in [1], in [2], in experiment [3], in [4], in experiment [5] and in [6] was inactive. Also, the result in [7], in [8], in experiment [9] and in experiment [10] was inactive.
In the case of `CCCCCCCCCCCCN1CCCC1=O`, the AC50 in [1] is 69.8 µM (active); in experiment [2], 67.1 µM (active); in experiment [4], 63.2 µM (active); in experiment [5], 45.3 µM (active); in [7], 27.6 µM (active); in experiment [8] it was 47.3 µM (active). Besides, the molecule was classed as inactive in [3], in experiment [6], in [9] and in experiment [10].
On to `COC(=O)CCCCC(=O)OC`, for which the call in [1], in [2], in [3], in [4], in [5] and in experiment [6] was inactive. For the same molecule, the molecule was called inactive in experiment [7], in experiment [9] and in experiment [10].
As for `CC#C[C@]1(O)CC[C@H]2[C@@H]3CCC4=CC(=O)CCC4=C3[C@@H](c3ccc(N(C)C)cc3)C[C@@]21C`, the molecule was called inactive in [1], in experiment [2], in experiment [3], in experiment [5], in experiment [7] and in experiment [10]. The AC50 was 20.1 µM (active) in experiment [2]; 72.6 µM (active) and 22 µM (active) in experiment [4]; 65.8 µM (active) and 20.7 µM (active) in [6]; 73.3 µM (active) in experiment [8]; 82.8 µM (active) in experiment [9].
For `CCN(CC)CCNc1ccc(CNC=O)c2sc3ccc(OC)cc3c(=O)c12`, the molecule was classed as inactive in experiment [1], in [3], in [5], in experiment [7], in [8] and in experiment [9]. Moreover, in experiment [10], the outcome was inactive. Moreover, the concentration at half-maximal activity (AC50) in experiment [2] is 18.7 µM (active); in [4], 29 µM (active); in [6] it was 12.1 µM (active).
On to `Cc1cc(CCN2CCN(c3nsc4ccccc34)CC2)cc2c1NC(=O)CC2(C)C`, for which the AC50 in [1] is 19.9 µM (active); in experiment [3], 74.3 µM (active); in experiment [6], 82.8 µM (active); in experiment [8], 3.6 µM (active); in [9], 5.38 µM (active); in experiment [10], 3.05 µM (active). For the same molecule, the outcome in [2], in experiment [4], in experiment [5] and in [7] was inactive.
With `CCc1ccc(CCOc2ccc(CC3SC(=O)NC3=O)cc2)nc1` (stereo unspecified), the outcome in [1], in [2], in experiment [3], in experiment [4], in experiment [5] and in experiment [6] was inactive. Besides, the call in experiment [7], in experiment [8], in [9] and in [10] was inactive.
As for `COc1ccc([N+](=O)[O-])cc1N`, the molecule was classed as inactive in experiment [1], in [2], in experiment [3], in experiment [4], in experiment [5] and in experiment [6]. For the same molecule, the molecule was classed as inactive in experiment [7], in experiment [8], in [9] and in experiment [10].
With `CCCCCCCC(=O)O`, the outcome in experiment [1], in experiment [2], in experiment [3], in experiment [4], in experiment [5] and in experiment [6] was inactive. In addition, the outcome in experiment [7], in experiment [8], in [9] and in experiment [10] was inactive.
With `CC(O)CO` (stereo unspecified), the call in experiment [1], in [2], in experiment [3], in [4], in [5] and in [6] was inactive. For the same molecule, the outcome in experiment [7], in experiment [8], in [9] and in [10] was inactive.
For `CCCCCCCCC(=O)O`, the molecule was called inactive in experiment [1], in experiment [2], in experiment [3], in [4], in [5] and in experiment [6]. The molecule was called inactive in [7], in experiment [8], in [9] and in experiment [10].
On to `Cc1ccc(S(=O)(=O)O)c(C)c1`, for which the result in experiment [1], in experiment [2], in experiment [3], in experiment [4], in [5] and in experiment [6] was inactive.
